{"source": "PubChem BioAssay (NCATS)", "note": "Several values for one entry are separate records, joined by “and”; a condition that tells them apart may be missing. Identical values can stand only once. Records with an inconclusive call do not appear. Entries that show only a call come without a potency. Activity calls are given as the source filed them. Calls come from the whole dose curve; as a rule, active = well fitted inhibition curve with a large enough effect; inconclusive = small, poorly fitted or top-dose-only effect; inactive = flat fitted curve, though single readings scatter. Potency is the fitted concentration of half-maximal effect."}
{"system": "astro", "assay": "Drug repurposing screens with cells derived from glioblastoma tumor samples (AID 1345199); note: nearly all actives have a fitted effect of over 40% in size", "conditions": "viability, ATP luminescence, 48 h; series mostly up to 45.9 µM", "description": "CD133+ cells were isolated from GBM patient biopsies and cultured as neurospheres. Neurospheres from four patients were used to screen the NCATS pharmaceutical collection (NPC) library of approved drugs and bioactive compounds. […] The neurospheres were incubated with drugs for 48 hours in 1536-well format, then assayed with an ATP content cell viability assay. […] These hits were cherry picked to confirm activity in the four original GBM lines screened plus three other slower growing GMB lines (unable to yield enough cells for a full primary screen). Variable activities of the confirmed primary hits in the different GBM patient lines were observed. The patient line 206 responded to the greatest number of compounds and line 923 responded to the least amount of active compounds."}
{"smiles": "CC1=C(/C=C/C(C)=C/C=C/C(C)=C/C(=O)Nc2ccc(O)cc2)C(C)(C)CCC1", "Potency": "11.2 µM (active)"}
{"smiles": "CCCCC1C(=O)N(c2ccccc2)N(c2ccccc2)C1=O", "Potency": "inactive"}
{"smiles": "COC(=O)[C@@H]1[C@H]2C[C@H]3c4[nH]c5ccccc5c4CCN3C[C@@H]2CC[C@@H]1O", "Potency": "inactive"}
{"smiles": "CN1[C@@H]2CCC[C@@H]1CC(NC(=O)c1nn(C)c3ccccc13)C2", "note": "(stereo not given in full)", "Potency": "inactive"}
{"smiles": "C[N+]1(C)[C@@H]2CC(OC(=O)[C@H](CO)c3ccccc3)C[C@H]1[C@H]1O[C@@H]12", "note": "(stereo not given in full)", "Potency": "inactive"}
{"smiles": "CC(=O)Oc1cc2c(s1)CCN(C(C(=O)C1CC1)c1ccccc1F)C2", "note": "(stereo not given)", "Potency": "inactive"}
{"smiles": "Cc1cccc(C)c1OCC(C)N", "note": "(stereo not given)", "Potency": "inactive"}
{"smiles": "NC[C@@H]1O[C@@H](O[C@H]2[C@@H](O)[C@H](O[C@@H]3[C@@H](O)[C@@H](N)C[C@H](N)[C@H]3O[C@H]3O[C@H](CN)[C@@H](O)[C@@H](O)[C@H]3N)O[C@H]2CO)[C@H](N)[C@@H](O)[C@@H]1O", "Potency": "inactive"}
{"smiles": "O=C(CCCCCCC(=O)Nc1ccccc1)NO", "Potency": "10 µM (active) and 8.91 µM (active)"}
{"smiles": "CC(=O)CCCCn1c(=O)c2c(ncn2C)n(C)c1=O", "Potency": "inactive"}
{"smiles": "NCCS", "Potency": "inactive"}
{"smiles": "CCOC(=O)O[C@]1(C(=O)OCCl)CC[C@@H]2[C@H]3CCC4=CC(=O)C=C[C@]4(C)[C@@H]3[C@@H](O)C[C@@]21C", "Potency": "inactive"}
{"smiles": "CC(C(=O)O)c1ccc(-c2ccccc2)c(F)c1", "note": "(stereo not given)", "Potency": "inactive"}
{"smiles": "CC(C)NCC(O)COc1cccc2[nH]ccc12", "note": "(stereo not given)", "Potency": "inactive"}
{"smiles": "O=C(O)Cc1cccc2ccccc12", "Potency": "inactive"}
{"smiles": "O=C(O)CCc1nc(-c2ccccc2)c(-c2ccccc2)o1", "Potency": "inactive"}
{"smiles": "O=C(NCCN1CCOCC1)c1ccc(Cl)cc1", "Potency": "inactive"}
{"smiles": "COc1ccccc1N1CCN(CCCNc2cc(=O)n(C)c(=O)n2C)CC1", "Potency": "inactive"}
{"smiles": "OC[C@@H](O)[C@H](O)[C@H](O)[C@@H](O)CO", "Potency": "inactive"}
{"smiles": "CCn1cc(C(=O)O)c(=O)c2ccc(C)nc21", "Potency": "inactive"}
{"smiles": "CC/C(=C(\\c1ccccc1)c1ccc(OCCN(C)C)cc1)c1ccccc1", "Potency": "25.1 µM (active)"}
{"smiles": "O=C1NCC2(CCN(CCc3ccccc3)CC2)O1", "Potency": "inactive"}
{"smiles": "O=C1NC(=O)C(c2ccccc2)(c2ccccc2)N1", "Potency": "inactive"}
{"smiles": "CN(C)c1cc(NC(=O)CNC(C)(C)C)c(O)c2c1C[C@@H]1C[C@H]3[C@H](N(C)C)C(=O)C(C(N)=O)=C(O)[C@@]3(O)C(=O)C1=C2O", "Potency": "inactive"}
{"smiles": "CCN(CC)C(=O)c1ccc(O)c(OC)c1", "Potency": "inactive"}
{"smiles": "O=c1[nH]cnc2c1ncn2[C@H]1CC[C@@H](CO)O1", "Potency": "inactive"}
{"smiles": "Cc1nnc(C(C)C)n1C1C[C@H]2CC[C@@H](C1)N2CC[C@H](NC(=O)C1CCC(F)(F)CC1)c1ccccc1", "note": "(stereo not given in full)", "Potency": "inactive"}
{"smiles": "CCN(CC)CCOC(=O)c1ccc(N)cc1", "Potency": "inactive"}
{"smiles": "Clc1ccc(Cn2c(CN3CCCC3)nc3ccccc32)cc1", "Potency": "inactive"}
{"smiles": "CC(=O)O[C@]1(C(C)=O)CC[C@H]2[C@@H]3C=C(Cl)C4=CC(=O)[C@@H]5C[C@@H]5[C@]4(C)[C@H]3CC[C@@]21C", "Potency": "inactive"}
{"smiles": "CC(=O)c1ccc(S(=O)(=O)NC(=O)NC2CCCCC2)cc1", "Potency": "inactive"}
{"smiles": "N#C[C@H]1C[C@H]2C[C@@H]2N1C(=O)[C@@H](N)C12CC3CC(CC(O)(C3)C1)C2", "Potency": "inactive"}
{"smiles": "CC(C)OC(=O)C(C)(C)Oc1ccc(C(=O)c2ccc(Cl)cc2)cc1", "Potency": "inactive"}
{"smiles": "COc1cc2ncnc(Nc3ccc(F)c(Cl)c3)c2cc1OCCCN1CCOCC1", "Potency": "20 µM (active)"}
{"smiles": "C[C@@H](O)[C@H]1C(=O)N2C(C(=O)O)=C(S[C@@H]3CN[C@H](C(=O)N(C)C)C3)[C@H](C)[C@H]12", "Potency": "inactive"}
{"smiles": "CN(C)CCC(c1ccccc1)c1ccccn1", "note": "(stereo not given)", "Potency": "inactive"}
{"smiles": "CC(=O)N[C@@H](CS)C(=O)O", "Potency": "inactive"}
{"smiles": "CC1(C)O[C@H]2C[C@@H]3[C@H]4CCC5=CC(=O)C=C[C@]5(C)[C@@]4(F)[C@@H](O)C[C@]3(C)[C@]2(C(=O)CO)O1", "Potency": "inactive"}
{"smiles": "CCN1CCC[C@H]1CNC(=O)c1cc(S(N)(=O)=O)ccc1OC", "Potency": "inactive"}
{"smiles": "Cc1cnc(C(=O)O)c[n+]1[O-]", "Potency": "inactive"}
